Measured values published in PubChem BioAssay (NCI).
The panel holds about 79,000 compounds, 15% with a hit somewhere; the sample as a whole holds those more often. Activity calls are given as the source filed them. Cut-off read from the data, not from the text of the source: active = growth inhibition above about 70%; inactive = the rest. Where a SMILES comes first, the peptide text is derived from it. The star is where a group is joined. Trt = c1ccc(C(c2ccccc2)(c2ccccc2)*)cc1; Cbz = O=C(OCc1ccccc1)*

Columns and labels:
[1] = NCI Yeast Anticancer Drug Screen. Data for the rad50 strain (AID 155);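 note: 0% = growth of vehicle-only cultures of the same strain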; details: S. cerevisiae rad50 strain growth inhibition; at 50.0 µM; active compounds read high
Method in brief: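 Cells are treated with compound, grown, and their growth is then scored against vehicle-only cultures of the same repair-deficient yeast strain.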

[2] = NCI Yeast Anticancer Drug Screen. Data for the mec2-1 strain (AID 157); details: S. cerevisiae mec2-1 strain, at 50.0 µM, active compounds read high
Method in brief: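 Using mec2-1 yeast: add compound, measure growth, express inhibition versus vehicle-treated cultures.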

[3] = NCI Yeast Anticancer Drug Screen. Data for the sgs1 mgt1 strain (AID 161);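 note: 0% = growth of cultures given vehicle only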; details: S. cerevisiae sgs1 mgt1 strain, at 50.0 µM, active compounds read high
Method in brief: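 Yeast cells carrying a defined DNA-repair defect were exposed to test compounds. Growth inhibition was measured relative to vehicle-treated controls.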

[4] = NCI Yeast Anticancer Drug Screen. Data for the cln2 rad14 strain (AID 165);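 note: 0% = growth equal to vehicle treated cultures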; details: S. cerevisiae cln2 rad14 strain, at 50.0 µM, active compounds read high
Method in brief: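 Yeast strain cln2 rad14, bearing defects in cell cycle control and DNA repair, serves as the test system; values reflect growth inhibition compared with vehicle.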

[5] = NCI Yeast Anticancer Drug Screen. Data for the bub3 strain (AID 167); details: S. cerevisiae bub3 mutant strain, at 50.0 µM, active compounds read high
Method in brief: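 Part of a panel of yeast mutants defective in DNA damage repair or cell cycle regulation. Each strain is grown with compound, and inhibition is calculated relative to solvent-treated cultures.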

[6] = NCI Yeast Anticancer Drug Screen. Data for the mlh1 rad18 strain (AID 175); details: S. cerevisiae mlh1 rad18 strain growth inhibition; at 50.0 µM; active compounds read high
Method in brief: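 Steps: expose repair-defective yeast to compound; measure growth; express inhibition against vehicle-treated controls.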

Measured: growth inhibition

S=C(NCc1ccccc1)Nc1ncn[nH]1
inactive: [1] 5.1% | [2] 0.25% | [3] -5.8% | [4] -22.9% | [5] 3.55% | [6] 3.8%

O=C(Nc1ccccc1)C(c1ccccc1)N(Nc1ccccc1Cl)c1ccccc1Cl (configuration not stated)
inactive: [1] 28.8% | [2] 10.8% | [3] 17.1% | [4] 7.05% | [5] -5% | [6] 25%

CCN(CC)CCCNc1cc(O)cc2cccnc12
inactive: [1] -1.5% | [2] 5% | [3] 26.6% | [4] 2.6% | [5] 2.3% | [6] -0.35%

CCCCCCn1ncc(=O)[nH]c1=O
inactive: [1] 4.2% | [2] -6.7% | [3] 2.75% | [4] -40.8% | [5] 6.6% | [6] 8.9%

COC(=O)C(=[N+]=[N-])C(=O)c1ccc([N+](=O)[O-])cc1
inactive: [1] 65.5% | [2] 23.9% | [3] 40.1% | [4] 41.8% | [5] 20.6% | [6] 42.3%

COC(=O)C(CO)NC(=O)C(CSC(c1ccccc1)(c1ccccc1)c1ccccc1)NC(=O)OCc1ccccc1 (configuration not stated) (Cbz-Cys(Trt)-Ser-OMe; configuration not given here)
inactive: [2] 68.7% | [5] 67.2%
active: [1] 76.2% | [3] 78.8% | [4] 78% | [6] 84.2%

CC(=O)OC1=C(C)C2=C3OC(=O)C(C)=C3CC[C@@]2(C)[C@@H](Cl)[C@@H]1Cl
inactive: [1] 40.9% | [2] -45.9% | [3] -2.6% | [4] -5.85% | [5] -15.2% | [6] -57.9%

CC(=O)n1cc2cc([N+](=O)[O-])ccc2n1
inactive: [1] -13.4% | [2] -13.6% | [3] -1.15% | [4] -91.8% | [5] -1% | [6] -17.1%

Nc1ccn(CCOC(=O)c2ccccc2)c(=O)n1
inactive: [1] -2% | [2] -28% | [3] -14.7% | [4] -6.05% | [5] 31.2% | [6] 15.5%

CN(C)N=Nc1ccc(C(=O)N/N=C/c2ccccc2[N+](=O)[O-])cc1
inactive: [1] -13.8% | [2] 1.2% | [3] -16.6% | [4] -18.2% | [5] -14.7% | [6] -40.8%

Cc1nnc(N)c(C#N)c1C
inactive: [1] -8.45% | [2] 2.3% | [3] 16.6% | [4] -56.9% | [5] 4.45% | [6] -1.85%

COC(=O)NCC(OC(=O)c1cc2c(cc1I)OCO2)C1=CCCCC1 (configuration not stated)
inactive: [1] 54.5% | [2] 30.1% | [3] 37.6% | [4] 29.2% | [5] 48.8% | [6] 28.8%

Cc1cc(=O)[nH]c(N/N=C2/CCCCC2C)n1 (configuration not stated)
inactive: [1] -29.4% | [2] -25% | [3] -7.05% | [4] -0.6% | [5] -24.3% | [6] -21.8%

O=C1CC2CCCCC2=C1O (configuration not stated)
inactive: [1] 18.4% | [2] -11.2% | [3] 14.1% | [4] 17.9% | [5] -3.1% | [6] 13.8%

FC(F)(F)c1cccc2[nH]cnc12
inactive: [1] -24.6% | [2] -2.85% | [3] 6.25% | [4] -12.4% | [5] -4.65% | [6] 2.3%

COc1ccc(CNc2cc(OC)c(OC)c(OC)c2)cc1
inactive: [1] -49.1% | [2] -36.7% | [3] -9.55% | [4] 9.25% | [5] -20.4% | [6] -33.1%

COc1cc(C(=O)C[n+]2ccccc2)ccc1O
active: [1] 95.3% | [2] 86.2% | [3] 84.5% | [4] 97.2% | [5] 97.7% | [6] 99.5%

O=C1c2ccccc2C(=O)c2c3c(cc([N+](=O)[O-])c21)OCO3
inactive: [1] -18.2% | [2] 12.1% | [3] 9.05% | [4] 25.7% | [5] -3% | [6] -9.75%

CC(=O)Oc1ccc(CC(C)C(C)Cc2ccc(OC(C)=O)c(OC(C)=O)c2)cc1OC(C)=O (configuration not stated)
inactive: [1] 51% | [2] 23% | [3] 50% | [4] 7.4% | [5] 0.5% | [6] 26.5%

Cn1c(=O)c2c(ncn2CCSCC2=NS(=O)(=O)c3cc(S(N)(=O)=O)c(C(F)(F)F)cc3N2)n(C)c1=O
inactive: [1] 2.8% | [2] 1.75% | [3] -6.5% | [4] -35.6% | [5] 14.1% | [6] 4.95%

COC(OC)c1cccc2c1C(=O)CCC1(O)c3ccccc3C1C2 (configuration not stated)
inactive: [1] -8.55% | [2] -6.65% | [3] -38.9% | [4] -0.4% | [5] -30.1% | [6] -30.9%

Cc1ccc(S(=O)(=O)OCC2CCC(=O)N2)cc1 (configuration not stated)
inactive: [1] 20.4% | [2] -13.2% | [3] 0.5% | [4] -3.15% | [5] -3.9% | [6] 27.1%

NC(=O)N/N=C/c1ccc(O)cc1
inactive: [1] 5.15% | [2] -1.15% | [3] 1% | [4] -11.1% | [5] -3.85% | [6] -1.5%

CO/N=C1C=C/C(=N\OC)C\1
inactive: [1] 10.7% | [2] -28.2% | [3] 0.5% | [4] 7.55% | [5] -19.1% | [6] 0.8%

Cc1cc2c(C)nn(Cc3ccccc3)c2c(C(=O)O)c1C
inactive: [1] 10.6% | [2] 7.05% | [3] 1.15% | [4] 2.95% | [5] 9.95% | [6] 26.8%

CSC1=NC(C)(C)N=C(Oc2cc(Cl)cc(Cl)c2)N1
inactive: [1] -14.9% | [2] -22.3% | [3] -24.9% | [4] -8.7% | [5] -27.5% | [6] -9.8%

CC(C)C(=O)N(C(C)C)C(C)C
inactive: [1] 25.2% | [2] 12.5% | [3] 8.5% | [4] -21.6% | [5] -0.55% | [6] 38%

O=C(N/N=C/c1ccc(Cl)cc1Cl)c1ccccc1SSc1ccccc1C(=O)N/N=C/c1ccc(Cl)cc1Cl
inactive: [1] -19.1% | [2] 1.55% | [3] -5.45% | [4] -8.1% | [5] -9.75% | [6] 19.8%

CC(=O)OC1(C#N)CC2OC1C1N=NN(C(=O)OC(C)(C)C)C21 (configuration not stated)
inactive: [1] 18.2% | [2] 2.15% | [3] 4.8% | [4] 21.8% | [5] 16.1% | [6] 19.2%

CC(O)C([NH-])C(=O)O.CC([NH-])C(=O)O.[Cu+2] (configuration not stated)
inactive: [1] 26.6% | [2] 15.7% | [3] 6.95% | [4] 12.7% | [5] 13.3% | [6] 15.4%

CCCCn1cnc2c(=S)nc[nH]c21
inactive: [1] -2.7% | [2] -1.9% | [3] -6.35% | [4] -11.6% | [5] -1% | [6] -0.95%

CCC(C(=O)OC)C1CCCCC1 (configuration not stated)
inactive: [1] 24.8% | [2] -27.8% | [3] -12.3% | [4] -7.65% | [5] -10.7% | [6] 22.4%

O=[N+]([O-])c1ccc(N=NN2CCOCC2)cc1
inactive: [1] -0.55% | [2] 3.5% | [3] -1.4% | [4] -1% | [5] -10.7% | [6] 6.55%

CC(=O)Nc1ccc(/C=N/NC(=S)Nc2cccc3cccnc23)cc1
inactive: [1] -1.2% | [2] 17.9% | [3] -5% | [4] 10.5% | [5] 31.4% | [6] -4.45%

CCC[CH2][Ge]([CH2]CCC)([CH2]CCC)[O]C(=O)CCl
inactive: [1] -14.2% | [2] 31.7% | [3] -4.75% | [4] -52.9% | [5] -13.2% | [6] 31.9%

CCOC(=O)c1c[nH]c2cc(Cl)cc(OC)c2c1=O
inactive: [1] -11.3% | [2] -5.6% | [3] -1% | [4] -32.9% | [5] -7.35% | [6] -17%

COc1cc(C(C#N)NNC(=O)c2ccccc2O)ccc1O (configuration not stated)
inactive: [1] 34.4% | [2] 42.8% | [3] 44.7% | [4] 17.6% | [5] 66.2% | [6] 38%
